# The full data set covers some 7,900 targets. This sample favours those with a hit. About 0.6% of all pairs of compound and target were hits. A number with no mark means an inactive call.
# What was measured:
# Experiment in all cases: log2 fold change, soluble protein after heating vs DMSO (PISA); higher = thermal stabilisation; K562 cells, 10 uM, 30 min; active = over 0.2 and 3.5 SD of the protein, either way, in both replicates (recomputed)
# [1] = compound: CC1=C(C=C(C=C1)NC(=O)C2=CC(=CC=C2)C(C)(C)C#N)NC3=CC4=C(C=C3)N=CN(C4=O)C
# Procedure, shortened: (§1)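 K562 cells (2×10^6 cells/mL) were treated with 10 μM compound for 30 min, and aliquots were heated for 3 min over 48°C-58°C. Pooled aliquots were extracted in PBS with 0.5% NP-40 at 4°C, and the supernatant after 21,000xg for 90 min was measured by TMTpro 16plex LC-MS/MS with channel sums equalised. Reported thermal stability, relative to control samples and from duplicates, is a log2 fold change.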
# [2] = compound: CC1=C(C=C(C=C1)NC(=O)C2=CC(=CC=C2)N(C)C)NC(=O)C3=CC=C(C=C3)O
# Procedure, shortened: as §1
# [3] = compound: CC1=CC=C(C=C1)SC2=C3C=C(SC3=CN=C2)C(=O)N
# Procedure, shortened: as §1
# [4] = compound: CC1=NC(=CC=C1)C2=C(N=C(N2)C(C)(C)C)C3=CC4=NC=CN=C4C=C3
# Procedure, shortened: as §1
# Nexturastat A = compound: CCCCN(Cc1ccc(C(=O)NO)cc1)C(=O)Nc1ccccc1 [Nexturastat A]
# Procedure, shortened: as §1
# vemurafenib = compound: CCCS(=O)(=O)Nc1ccc(F)c(C(=O)c2c[nH]c3ncc(-c4ccc(Cl)cc4)cc23)c1F [vemurafenib]
# Procedure, shortened: as §1
# [5] = compound: CCCS(=O)(=O)Nc1ccc(F)c(C(=O)c2c[nH]c3ncc(Cl)cc23)c1F
# Procedure, shortened: as §1
# [6] = compound: CCCc1cc(C)[nH]c(=O)c1CNC(=O)c1cc(-c2ccnc(N3CCN(C)CC3)c2)cc2c1cnn2C(C)C
# Procedure, shortened: as §1
# givinostat = compound: CCN(CC)Cc1ccc2cc(COC(=O)Nc3ccc(C(=O)NO)cc3)ccc2c1 [givinostat]
# Procedure, shortened: as §1
# barasertib = compound: CCN(CCCOc1ccc2c(Nc3cc(CC(=O)Nc4cccc(F)c4)[nH]n3)ncnc2c1)CCOP(=O)(O)O [barasertib]
# Procedure, shortened: as §1
# Sequence of UniProt Q07960 (Q07960 whole entry, looked up): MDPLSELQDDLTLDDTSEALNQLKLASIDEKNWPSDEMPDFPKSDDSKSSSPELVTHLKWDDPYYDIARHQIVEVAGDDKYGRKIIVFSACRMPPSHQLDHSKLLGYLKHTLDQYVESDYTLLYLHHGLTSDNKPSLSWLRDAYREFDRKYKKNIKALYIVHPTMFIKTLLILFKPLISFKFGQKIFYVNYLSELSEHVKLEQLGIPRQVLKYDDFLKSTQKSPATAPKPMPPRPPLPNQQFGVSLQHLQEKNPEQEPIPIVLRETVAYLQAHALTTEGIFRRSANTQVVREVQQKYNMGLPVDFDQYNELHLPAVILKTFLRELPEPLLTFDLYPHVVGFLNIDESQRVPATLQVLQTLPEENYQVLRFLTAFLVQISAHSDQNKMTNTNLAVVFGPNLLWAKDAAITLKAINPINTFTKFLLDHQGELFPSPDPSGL
# Sequence of UniProt Q99943 (Q99943 whole entry, looked up): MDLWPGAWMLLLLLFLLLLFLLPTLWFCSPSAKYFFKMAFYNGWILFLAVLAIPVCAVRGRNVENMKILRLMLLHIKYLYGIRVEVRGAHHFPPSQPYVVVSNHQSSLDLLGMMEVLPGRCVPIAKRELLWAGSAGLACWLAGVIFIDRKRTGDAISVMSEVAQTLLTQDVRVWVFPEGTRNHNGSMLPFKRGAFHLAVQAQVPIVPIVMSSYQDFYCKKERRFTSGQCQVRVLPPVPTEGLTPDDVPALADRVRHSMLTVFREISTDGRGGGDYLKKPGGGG
# Sequence of UniProt O95573 (O95573 whole entry, looked up): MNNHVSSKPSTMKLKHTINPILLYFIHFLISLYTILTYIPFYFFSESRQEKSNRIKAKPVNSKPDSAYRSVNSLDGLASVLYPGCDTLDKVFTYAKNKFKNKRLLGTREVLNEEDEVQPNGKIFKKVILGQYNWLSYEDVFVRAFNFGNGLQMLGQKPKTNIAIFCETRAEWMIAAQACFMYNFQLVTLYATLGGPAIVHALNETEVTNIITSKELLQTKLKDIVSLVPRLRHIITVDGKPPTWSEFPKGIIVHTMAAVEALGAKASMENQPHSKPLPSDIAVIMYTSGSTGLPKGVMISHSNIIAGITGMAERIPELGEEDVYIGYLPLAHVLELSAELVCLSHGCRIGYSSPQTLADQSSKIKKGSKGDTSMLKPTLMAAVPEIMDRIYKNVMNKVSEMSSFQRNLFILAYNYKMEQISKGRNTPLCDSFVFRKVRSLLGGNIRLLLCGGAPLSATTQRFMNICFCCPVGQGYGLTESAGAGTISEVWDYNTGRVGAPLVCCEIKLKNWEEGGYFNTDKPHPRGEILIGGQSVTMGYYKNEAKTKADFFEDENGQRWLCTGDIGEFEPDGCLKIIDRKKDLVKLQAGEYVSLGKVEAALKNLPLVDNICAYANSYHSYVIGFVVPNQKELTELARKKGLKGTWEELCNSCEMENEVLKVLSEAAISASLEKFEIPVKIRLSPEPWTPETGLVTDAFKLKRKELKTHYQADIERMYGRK
# Sequence of UniProt Q9H845 (Q9H845 whole entry, looked up): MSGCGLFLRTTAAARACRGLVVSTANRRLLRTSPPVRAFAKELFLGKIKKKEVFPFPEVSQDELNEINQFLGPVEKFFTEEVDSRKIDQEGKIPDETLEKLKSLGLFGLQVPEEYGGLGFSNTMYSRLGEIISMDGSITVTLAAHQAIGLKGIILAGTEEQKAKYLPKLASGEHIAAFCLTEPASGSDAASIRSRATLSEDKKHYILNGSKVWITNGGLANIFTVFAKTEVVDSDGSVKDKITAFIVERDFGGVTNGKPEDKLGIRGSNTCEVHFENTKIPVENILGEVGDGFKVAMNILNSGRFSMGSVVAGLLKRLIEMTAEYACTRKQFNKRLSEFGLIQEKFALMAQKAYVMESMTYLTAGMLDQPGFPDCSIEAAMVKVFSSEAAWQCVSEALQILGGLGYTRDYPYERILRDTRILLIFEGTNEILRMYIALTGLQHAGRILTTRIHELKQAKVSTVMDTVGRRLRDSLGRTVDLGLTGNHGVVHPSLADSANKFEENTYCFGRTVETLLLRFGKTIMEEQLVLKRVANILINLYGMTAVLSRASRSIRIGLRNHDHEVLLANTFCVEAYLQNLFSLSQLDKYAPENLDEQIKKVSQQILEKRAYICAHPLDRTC
# Sequence of UniProt P31751 (P31751 whole entry, looked up): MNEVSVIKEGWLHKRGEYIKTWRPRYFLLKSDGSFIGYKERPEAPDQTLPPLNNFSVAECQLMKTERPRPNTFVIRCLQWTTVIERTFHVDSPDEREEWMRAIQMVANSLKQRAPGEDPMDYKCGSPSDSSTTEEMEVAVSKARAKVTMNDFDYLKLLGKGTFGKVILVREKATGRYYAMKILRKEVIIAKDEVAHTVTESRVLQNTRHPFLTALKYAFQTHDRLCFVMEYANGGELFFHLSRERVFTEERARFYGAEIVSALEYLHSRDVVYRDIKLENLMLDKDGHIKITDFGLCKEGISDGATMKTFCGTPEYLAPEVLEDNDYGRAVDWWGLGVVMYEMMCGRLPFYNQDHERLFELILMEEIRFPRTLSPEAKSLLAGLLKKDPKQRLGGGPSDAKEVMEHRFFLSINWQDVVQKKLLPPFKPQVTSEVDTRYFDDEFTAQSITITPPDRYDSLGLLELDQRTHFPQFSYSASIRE
# Sequence of UniProt Q9Y6E2 (Q9Y6E2 whole entry, looked up): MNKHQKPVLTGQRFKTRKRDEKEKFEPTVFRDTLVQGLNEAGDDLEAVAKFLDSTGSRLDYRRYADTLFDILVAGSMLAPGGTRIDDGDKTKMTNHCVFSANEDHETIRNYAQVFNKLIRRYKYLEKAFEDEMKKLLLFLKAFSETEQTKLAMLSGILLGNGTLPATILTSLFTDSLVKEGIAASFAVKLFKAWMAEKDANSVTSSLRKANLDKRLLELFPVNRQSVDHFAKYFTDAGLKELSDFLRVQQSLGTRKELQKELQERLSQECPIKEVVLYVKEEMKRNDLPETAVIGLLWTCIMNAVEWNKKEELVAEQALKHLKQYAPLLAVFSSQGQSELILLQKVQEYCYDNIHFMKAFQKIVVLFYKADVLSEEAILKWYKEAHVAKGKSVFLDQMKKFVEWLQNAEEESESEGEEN
# Sequence of UniProt Q93050 (Q93050 whole entry, looked up): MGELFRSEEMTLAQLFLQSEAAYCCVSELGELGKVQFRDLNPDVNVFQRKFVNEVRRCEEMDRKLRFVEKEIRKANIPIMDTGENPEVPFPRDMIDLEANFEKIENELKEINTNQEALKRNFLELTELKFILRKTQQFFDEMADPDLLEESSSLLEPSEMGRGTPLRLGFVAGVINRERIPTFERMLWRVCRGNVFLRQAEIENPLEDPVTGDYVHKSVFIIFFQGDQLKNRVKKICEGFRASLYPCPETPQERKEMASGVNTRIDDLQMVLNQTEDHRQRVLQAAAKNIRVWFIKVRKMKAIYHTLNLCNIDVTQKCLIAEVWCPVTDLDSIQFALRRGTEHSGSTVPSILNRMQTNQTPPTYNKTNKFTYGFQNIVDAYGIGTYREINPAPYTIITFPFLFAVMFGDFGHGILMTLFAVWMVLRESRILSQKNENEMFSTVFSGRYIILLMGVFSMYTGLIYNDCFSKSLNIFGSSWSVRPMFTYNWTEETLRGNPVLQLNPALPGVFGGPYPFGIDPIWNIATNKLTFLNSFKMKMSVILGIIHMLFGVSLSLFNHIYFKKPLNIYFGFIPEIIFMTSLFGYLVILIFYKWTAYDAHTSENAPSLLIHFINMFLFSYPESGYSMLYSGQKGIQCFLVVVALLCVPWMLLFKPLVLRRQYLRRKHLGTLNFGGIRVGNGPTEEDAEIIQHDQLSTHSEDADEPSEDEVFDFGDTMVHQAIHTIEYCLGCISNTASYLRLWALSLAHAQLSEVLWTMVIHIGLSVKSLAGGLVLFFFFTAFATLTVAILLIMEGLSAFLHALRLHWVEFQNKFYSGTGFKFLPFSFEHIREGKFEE
# Sequence of UniProt O95433 (O95433 whole entry, looked up): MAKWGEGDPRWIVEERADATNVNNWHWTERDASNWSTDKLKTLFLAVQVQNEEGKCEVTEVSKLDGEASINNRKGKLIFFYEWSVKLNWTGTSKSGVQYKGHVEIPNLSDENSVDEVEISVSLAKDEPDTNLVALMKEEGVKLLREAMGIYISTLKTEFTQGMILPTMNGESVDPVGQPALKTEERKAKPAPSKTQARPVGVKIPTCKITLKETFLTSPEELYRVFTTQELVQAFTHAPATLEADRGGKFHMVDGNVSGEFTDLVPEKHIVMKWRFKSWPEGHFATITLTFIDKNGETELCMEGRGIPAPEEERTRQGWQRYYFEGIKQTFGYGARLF
# Sequence of UniProt Q9NRZ7 (Q9NRZ7 whole entry, looked up): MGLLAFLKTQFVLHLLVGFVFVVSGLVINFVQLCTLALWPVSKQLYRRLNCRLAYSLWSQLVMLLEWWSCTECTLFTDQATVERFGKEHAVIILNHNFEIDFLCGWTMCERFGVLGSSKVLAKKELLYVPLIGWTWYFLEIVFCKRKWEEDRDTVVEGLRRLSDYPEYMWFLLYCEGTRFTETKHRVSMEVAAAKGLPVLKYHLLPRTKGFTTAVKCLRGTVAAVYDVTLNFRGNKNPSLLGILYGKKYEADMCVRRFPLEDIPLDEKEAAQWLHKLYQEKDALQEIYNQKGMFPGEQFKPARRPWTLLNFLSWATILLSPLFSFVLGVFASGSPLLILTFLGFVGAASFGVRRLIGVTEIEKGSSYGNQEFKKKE
# Sequence of UniProt P55957 (P55957 whole entry, looked up): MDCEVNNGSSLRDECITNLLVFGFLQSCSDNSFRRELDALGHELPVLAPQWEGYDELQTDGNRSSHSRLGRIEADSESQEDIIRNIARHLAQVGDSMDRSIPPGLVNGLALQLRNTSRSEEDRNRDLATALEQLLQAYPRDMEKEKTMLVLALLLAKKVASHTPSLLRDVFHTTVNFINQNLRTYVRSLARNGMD
# Sequence of UniProt Q8N6S5 (Q8N6S5 whole entry, looked up): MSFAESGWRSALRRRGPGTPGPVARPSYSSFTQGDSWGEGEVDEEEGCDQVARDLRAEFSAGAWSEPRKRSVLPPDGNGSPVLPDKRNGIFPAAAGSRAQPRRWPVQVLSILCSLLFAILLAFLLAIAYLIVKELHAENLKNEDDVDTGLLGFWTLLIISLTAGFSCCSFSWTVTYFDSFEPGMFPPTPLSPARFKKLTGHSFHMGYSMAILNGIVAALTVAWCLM
Target,log2 fold change [1],log2 fold change [2],log2 fold change [3],log2 fold change [4],log2 fold change (Nexturastat A),log2 fold change (vemurafenib),log2 fold change [5],log2 fold change [6],log2 fold change (givinostat),log2 fold change (barasertib)
BTAF1 (UniProt O14981),-0.033,0.07,-0.035,0.011,-0.064,-0.003,0.041,-0.018,0.009,0.038
B4GALNT1 (UniProt Q00973),0.075,-0.028,-0.109,0.005,0.096,-0.172,-0.044,-0.028,-0.123,0.104
ARMC10 (UniProt Q8N2F6),0.03,-0.087,-0.019,-0.046,0.056,0.12,0.074,0.072,0.063,0.019
ACBD6 (UniProt Q9BR61),0.039,-0.04,0.139,0.067,0.28,0.029,0.022,0.127,-0.011,0.018
AGO1 (UniProt Q9UL18),-0.213,-0.021,-0.025,0.193,0.084,-0.023,-0.006,-0.111,0.071,-0.064
ATP6V1C1 (UniProt P21283),0.004,-0.037,-0.024,-0.033,0.131,-0.018,0.057,0.026,0.031,0.062
ARL6IP6 (UniProt Q8N6S5),-0.112,-0.038,0.009,-0.071,0.106,0,0.049,0.034,0.099,-0.048
APOB (UniProt P04114),-0.039,0.134,0.146,0.032,-0.049,-0.006,0.095,-0.853 (active),0.074,-0.012
BAP1 (UniProt Q92560),-0.067,-0.088,-0.149,-0.058,0.403 (active),-0.089,-0.055,0.085,0.495 (active),-0.019
AUP1 (UniProt Q9Y679),0.054,0.021,0.009,-0.005,-0.048,0.121,0.058,-0.056,0.028,0.06
AGPS (UniProt O00116),0.126,0.012,0.013,-0.001,-0.084,0.02,0.041,-0.043,-0.033,0.06
ATP6V0A1 isoform 3 (UniProt Q93050),0.038,-0.034,-0.006,-0.051,0.198,0.017,0,0.032,0.031,0.006
AGPAT3 isoform 3 (UniProt Q9NRZ7),0.019,0,0.016,0.003,-0.076,-0.001,0.043,-0.039,0.008,0.057
AAR2 (UniProt Q9Y312),-0.01,-0.026,-0.032,-0.035,0.074,-0.018,0.021,-0.105,0.018,-0.023
ALDH6A1 (UniProt Q02252),-0.02,0.032,-0.039,0.044,-0.014,0.025,0.011,0.029,-0.017,-0.038
ATP11A (UniProt P98196),-0.033,-0.022,-0.039,-0.007,-0.005,0.032,-0.027,-0.035,-0.007,-0.033
ATIC (UniProt P31939),0.083,-0.022,0.059,0.022,-0.076,0.025,0.052,0.019,-0.036,0.013
ACAD9 (UniProt Q9H845),-0.022,0.007,0.007,-0.001,-0.061,0.053,-0.019,-0.009,-0.012,-0.011
ARMC8 (UniProt Q8IUR7),0.017,0.039,-0.049,0.006,-0.002,-0.017,0.027,0.065,0,-0.025
ARL2BP (UniProt Q9Y2Y0),0.154,-0.033,0.012,0.281,0.043,-0.031,0.071,0.102,-0.041,0.079

Target,log2 fold change [1],log2 fold change [2],log2 fold change [3],log2 fold change [4],log2 fold change (Nexturastat A),log2 fold change (vemurafenib),log2 fold change [5],log2 fold change [6],log2 fold change (givinostat),log2 fold change (barasertib)
AFDN isoform 5 (UniProt P55196),-0.031,-0.049,0,0.087,-0.033,0.021,0.023,0.007,0.062,0.015
AGPAT1 (UniProt Q99943),-0.037,-0.029,-0.014,-0.03,-0.052,0.017,-0.004,0.004,0.005,0.047
AMFR (UniProt Q9UKV5),-0.013,0.01,-0.029,-0.104,-0.033,0.005,0.009,-0.042,0.086,0.041
ABCC5 (UniProt O15440),0.107,-0.033,0.035,-0.073,0.007,-0.183,-0.031,0.1,0.028,0.026
ADPRHL2 (UniProt Q9NX46),0.022,-0.06,0.007,0.111,-0.077,0.126,0.076,-0.003,0.004,0.043
ARHGAP1 (UniProt Q07960),-0.024,-0.022,-0.009,0.012,0.03,0.002,0.052,-0.018,-0.014,0.006
AFG1L (UniProt Q8WV93),0.036,0.037,0.042,0.015,-0.122,0.115,0.041,-0.018,0.013,0.01
BCCIP isoform 2 (UniProt Q9P287),0.042,-0.055,-0.015,0.022,-0.065,0.008,-0.003,-0.099,-0.066,0.026
BYSL (UniProt Q13895),0.04,-0.042,-0.01,0.016,0.14,0.079,0.032,-0.024,0.167,0.014
AURKA (UniProt O14965),-0.008,-0.041,-0.011,-0.036,0.096,-0.026,0.006,0.01,0.257,0.114
ALG11 (UniProt Q2TAA5),0.006,-0.018,-0.041,0.013,-0.004,0.053,0.019,-0.04,0,0.043
AP2B1 isoform 2 (UniProt P63010),0.016,0.018,0.021,0.018,0.033,0.031,0.039,-0.021,0.015,-0.013
ATP1A4 (UniProt Q13733),0.017,0.029,0.141,0.065,-0.03,-0.137,-0.08,-0.026,-0.216,0
ANAPC2 (UniProt Q9UJX6),0.031,-0.015,-0.001,0.069,-0.045,0.027,0.047,-0.049,0.042,0.022
ATL2 (UniProt Q8NHH9),0.022,-0.107,-0.013,0.029,0.037,-0.004,0.005,-0.104,0.023,0.019
BCLAF1 (UniProt Q9NYF8),0.012,-0.102,0.004,0.128,0.098,0.225,0.097,0.009,0.137,-0.071
AARS2 (UniProt Q5JTZ9),-0.003,-0.047,0.017,0.079,-0.015,0.045,0.04,0.049,0.05,0.058
BID isoform 2 (UniProt P55957),-0.054,-0.02,0.029,0.012,-0.056,0.117,0.001,0.016,-0.001,-0.01
ACADM isoform 2 (UniProt P11310),-0.018,-0.024,0.001,0.017,0.009,0.009,-0.015,-0.042,-0.033,0
ARFIP1 (UniProt P53367),-0.031,0.042,0.022,-0.006,-0.081,-0.026,0.084,0.045,0.058,0.046

Target,log2 fold change [1],log2 fold change [2],log2 fold change [3],log2 fold change [4],log2 fold change (Nexturastat A),log2 fold change (vemurafenib),log2 fold change [5],log2 fold change [6],log2 fold change (givinostat),log2 fold change (barasertib)
BRIX1 (UniProt Q8TDN6),0.038,-0.061,-0.09,-0.134,0.37,-0.11,0.008,0.159,0.15,-0.197
ALKBH5 (UniProt Q6P6C2),-0.12,-0.017,-0.046,-0.031,-0.068,-0.071,-0.09,0.162,0.092,-0.023
ADD2 (UniProt P35612),-0.014,0.018,-0.01,0.002,0.026,-0.03,-0.002,0.01,-0.007,-0.011
ARFGAP1 (UniProt Q8N6T3),-0.053,-0.168,0.107,0.034,0.038,0.085,0.124,0.016,0.029,0.1
AHSA1 (UniProt O95433),-0.014,0.006,0,0.062,-0.019,0.029,0.036,-0.024,-0.015,0.027
ACSF3 (UniProt Q4G176),-0.002,0.038,0.007,0.023,-0.005,0.029,0.003,0.008,-0.022,0.051
ATP1A1 (UniProt P05023),0.002,0.01,0.015,0.025,-0.019,0.017,0.005,0.068,-0.001,-0.02
ALDH9A1 isoform 3 (UniProt P49189),0.01,0.012,0.03,0.01,-0.049,0.006,0.006,-0.019,-0.005,0.01
ATP5IF1 (UniProt Q9UII2),-0.035,0.009,-0.005,0.021,-0.041,-0.078,-0.043,-0.022,-0.005,0.026
ASB6 (UniProt Q9NWX5),-0.085,-0.033,0.117,-0.175,0.125,-0.144,0.108,-0.039,0.108,0.031
BMP2K (UniProt Q9NSY1),0.01,0.033,-0.017,-0.011,0.126,0.011,0.01,-0.04,0.007,-0.014
ACSL3 (UniProt O95573),0.005,-0.051,0.1,0.029,0.008,0,0.038,-0.016,0.032,0.039
AKT2 (UniProt P31751),0.018,0.033,0.006,0.019,0.069,-0.007,0.015,-0.017,0.069,0.079
BZW2 (UniProt Q9Y6E2),0.009,-0.007,0.043,0.062,-0.034,0.012,0.058,-0.025,0.011,0.044
ATR (UniProt Q13535),-0.012,-0.022,0.013,-0.126,0.005,0.035,-0.001,0.015,0.039,0.037
ATP12A isoform 2 (UniProt P54707),-0.001,-0.006,0,0.005,-0.132,-0.03,-0.072,-0.021,-0.009,0.015
AKR1C2 (UniProt P52895),-0.153,-0.222,-0.166,-0.077,0.205,-0.046,-0.179,0.024,0.159,-0.018
ATAD3A isoform 2 (UniProt Q9NVI7),-0.04,0.005,0.007,0.017,0.207,0.033,0.052,0,0.045,0.009
AAMP (UniProt Q13685),0,-0.006,-0.028,-0.04,0.012,-0.018,0.018,-0.041,0.033,-0.006
